From PubChem BioAssay AID485313 (National Center for Advancing Translational Sciences (NCATS), 2010)
Out of some 320,000 compounds screened, about 7,600 (2.4%) were called active. Another 3% or so got no clear call; they are omitted. The call rests on the fitted dose curve; in most records, active means well fitted activation curve with a large enough effect; inconclusive means small, poorly fitted or top-dose-only effect; inactive means no such curve, though single readings can be large or run the other way. What follows is part of a selection rich in actives, with near analogues and random picks from the rest.

Experiment: qHTS Assay for NPC1 Promoter Activators; further: nearly all actives have a fitted effect of over 60% in size;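 on activation: reporter is driven by a mutant NPC1 promoter; % of control where 0% means no effect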
Conditions: Huh7 NPC1 promoter luciferase reporter, 24 h; series mostly up to 9.22 µM; activation: at the top concentration
Procedure, shortened: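 Huh7 cells stably carrying NPC1 promoter–luciferase, plated in Opti-MEM with 10% FBS for 2 h, were exposed to compound in DMSO for 24 h at 37 °C; luciferase reagent was added for 10 min and luminescence read.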
Potency means the concentration at half of the fitted maximal effect.

activation, inactive:
O=C(NCCc1ccc(F)cc1)c1ccc(S(=O)(=O)N2CCCCC2)cc1 -0.529%
Cc1ccc(NC(=O)CCC(=O)N2CCC(c3ccccc3)=N2)cc1S(=O)(=O)N1CCCCC1 -1.45%
CC(C)CNS(=O)(=O)c1ccc(C(=O)Nc2ccc3c(c2)OCO3)cc1 -9.44%
COc1cc(C(=O)OCc2ccc([N+](=O)[O-])cc2)cc(OC)c1OC -0.326%
Cc1cc(C)cc(NC(=O)c2cccc(NC(=O)C3C4CC5OC(=O)C3C5C4)c2)c1 (stereo not drawn) 0.703%
Cc1[nH]n(C)c(=O)c1C(=O)c1c(-c2c(Cl)cccc2Cl)noc1C 10.9%
COc1ccc(Cl)cc1C(=O)OCC(=O)NCc1cccs1 0.231%
CS(=O)(=O)c1ccc2nc(NC(=O)c3ccc(Cl)nc3)sc2c1 1.14%
C[C@H](NC(=O)C1CC(=O)N(c2ccc3c(c2)OCCO3)C1)C(=O)N1CCC(C(=O)O)CC1 (stereo partly drawn) -3.35%
COc1ccc(CNC(=O)c2ccc(NS(=O)(=O)c3ccc4[nH]c(=O)[nH]c4c3)cc2)cc1OC 0.755%
Cc1c(C)c(C)c(S(=O)(=O)N2CCC3(CC2)OCCO3)c(C)c1C -1.45%
CO[C@H]1[C@@H]2C=CO[C@@H](O[C@H]3O[C@@H](CO)[C@H](O)[C@@H](O)[C@@H]3O)[C@@H]2[C@@]2(CO)O[C@@H]12 0.15%
CCc1noc(C)c1C(=O)Nc1nc2ccc(OC)cc2s1 0.745%
O=C(NCCC1=CCCCC1)c1ccc(Cl)c([N+](=O)[O-])c1 1.81%
COc1ccc(S(=O)(=O)N2CCOCC2)cc1NC(=O)Cc1coc2cc(C)ccc12 -2.11%
COc1ccc(NC(=S)N2CCCC(CO)C2)c(OC)c1 (stereo not drawn) -1.51%
Cc1cccc(C(=O)c2cccc(C)c2)c1 -0.639%
COc1ccc(NC(=O)COC(=O)c2n[nH]c3ccccc23)c(OC)c1 1.11%
CCCCCN1CC(O)=C(c2nc(-c3ccc(Cl)cc3)cs2)C1=N 0.95%
CC(=O)c1c(C)[nH]c(C(=O)OCC(=O)Nc2c(C)n(C)n(-c3ccccc3)c2=O)c1C -0.0041%
Nc1ccc(-c2sc(N)nc2-c2ccccc2)cc1 1.72%
CCCn1c(=O)c(C(=O)Nc2cc(C)ccn2)c(O)c2ccccc21 1.51%
O=[N+]([O-])c1ccc2oc(-c3cccc(O)c3)nc2c1 26.8%
O=C(Nc1cccc(Cl)c1)Nc1nnc(-c2ccccc2)o1 -0.287%
COc1ccc(/C=N/NC(=O)c2ccc3c(c2)OCCO3)c(OC)c1 1.77%
CCOC(=O)C1CCN(S(=O)(=O)c2ccc3c(c2)N(C(C)=O)CCO3)CC1 -4.36%
CCC(C)N(C(=O)CSc1nnnn1-c1ccccc1OC)C1CCS(=O)(=O)C1 (stereo not drawn) 4.75%
COc1cccc(NC(=O)CN(C)CC(=O)c2c(N)n(Cc3ccccc3)c(=O)n(C)c2=O)c1 -2.46%
Cc1cccc(C(=O)O)c1[N+](=O)[O-] 1.58%
CC(=O)c1ccc(N2CCN(C(=O)CCc3ccccc3)CC2)cc1 -1.38%
Nc1c(N(CCCO)C(=O)C2CCCC2)c(=O)[nH]c(=O)n1Cc1ccccc1 0.384%
Nc1nc(SCC(=O)Nc2ccc(Cl)c([N+](=O)[O-])c2)n[nH]1 -0.898%
COc1ccc(N(CCC(=O)NCCc2ccccc2)S(=O)(=O)c2ccc(C)cc2C)cc1 22.4%
O=C(Nc1cccc(C(=O)NC2CC2)c1)c1ccc(F)c(S(=O)(=O)N2CCOCC2)c1 -1.39%
O=C(CSc1nnc(Nc2ccccc2)s1)Nc1cccnc1Cl -1.39%
O=C(CN1CCN(c2ccccn2)CC1)N1CCc2ccccc21 -0.609%
Cc1cc(C#N)c(SCC(N)=O)nc1-c1ccc(F)cc1 0.168%
Clc1ccc(-c2csc(-c3ccncc3)n2)cc1 29.2%
CCOC(=O)N1CCN(Cc2nc(N)nc(Nc3ccc(C)cc3)n2)CC1 -3.41%
COc1ccc(-c2nc(SCC(=O)N3CCCC3)n[nH]2)cc1 -1.33%
Cn1c(SCC(=O)Nc2nccs2)nnc1-c1cccnc1 -0.463%
Cc1c(O)c(C)c2c(c1O)C(=O)C[C@@H](c1ccccc1)O2 1.52%
COc1ccc(N(Cc2ccccc2)S(=O)(=O)c2cccc(C(=O)O)c2)cc1 0.572%
CCCCN(C(=O)c1nn(C)c(=O)c2ccccc12)c1c(N)n(CCC)c(=O)[nH]c1=O 1.11%
O=C(Nc1ccc2c(c1)OCO2)c1ccc(N2C(=O)c3ccccc3C2=O)cc1 3.6%
O=C(O[C@H]1[C@H](Cc2ccccc2)NS(=O)(=O)[C@H]2C[C@@H]3C=C[C@]12O3)c1ccc([N+](=O)[O-])cc1 -3.6%
C[C@H](NC(=O)c1ccccc1Cl)C(=O)OCC(=O)N1CCN(c2ccccc2)CC1 -0.198%
Cc1cccc(C(=O)NCC(=O)OCC(=O)N(C)CC(=O)Nc2ccccc2Cl)c1 1.73%
O=C1C=C(c2cc(C(F)(F)F)cc(C(F)(F)F)c2)C[C@@H](c2ccc3c(c2)OCO3)C1 -0.428%
COc1ccc(OC)c(/C=N/NC(=O)c2ccc[n+](CC(=O)c3ccccc3)c2)c1 2.89%
O=C1c2ccccc2C(=O)N1Cc1cc(-c2ccccc2Cl)no1 -3.22%
CN(C)c1nc(-c2cccnc2)nc(-c2ccc(Cl)cc2)c1C#N -1.1%
Cc1ccc(C(=O)N/C(=C/c2cccs2)C(=O)NCC2CCCO2)cc1 (stereo not drawn) -0.594%

Potency, active:
CCN(CC)S(=O)(=O)c1cc(C(=O)Nc2ccccn2)ccc1C 2240 nM
Nc1ccc(-c2nnc(-c3ccc(-c4ccccc4)cc3)o2)cc1 4470 nM
CCn1c(=N)n(CC(=O)c2cccc(OC)c2)c2ccccc21 3550 nM
COc1ccc(CN2C(=O)C(C)S/C2=N/N=C/c2ccco2)cc1 (stereo not drawn) 3160 nM
O=C(CSC(=S)N1CCCCC1)c1c(F)cccc1F 1120 nM
CC(=O)Nc1ccc(-c2nc3ccccc3o2)cc1 1120 nM
C/C(=N\Nc1nc2ccccc2[nH]1)c1cccs1 2000 nM
COc1ccc(C(=O)NC2=NCCS2)c(OC)c1 891 nM
COc1ccc(OCc2cccc(C(=O)N3CCCC3)c2)cc1 447 nM
Brc1ccc(-c2noc(-c3ccccc3)n2)o1 2240 nM
O=C(c1cnn2ccccc12)N1CCc2ccccc21 3160 nM
CC(C)(C)c1csc(NC2=NS(=O)(=O)c3ccccc32)n1 1410 nM
c1ccc(-n2ncc3c(N4CCCC4)ncnc32)cc1 2510 nM
c1ccc2sc(NN=C3CCCC3)nc2c1 1410 nM
Cc1ccnc(Nc2nc3ccccc3s2)n1 3550 nM
